Calls of active or inactive are those of the source.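 How the source made its calls: active means compounds lowering luciferase light whose fitted half-effect concentration is at most twice the top tested dose; inconclusive means flat curve with 30 to 70% inhibition, or poor fit; inactive means the rest.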

The nature of the test: luciferase signal loss, tTA control fusion, HeLa F-luc tTA cells, dry powder, counter-screen for HIV Env fusion inhibitor project, dose response (AID 687021). The settings on record: luciferase luminescence counterscreen; series mostly up to 35 µM; activity change, negative = inhibition: at the top concentration. On the technique in general: A counterscreen serves to expose hits that act by an unwanted route or on another target.
Regarding `CCCNC(=O)N1[C@H](C#N)[C@H](c2ccc(-c3cccnc3)cc2)[C@@H]1CO`, the “activity change, negative = inhibition” value was 7.74% (inactive). In the case of `O=C(CCc1ccc(S(=O)(=O)N2CCOCC2)cc1)Nc1nc(COc2ccccc2)cs1` it was 5.38% (inactive); in that of `Cc1noc(C)c1S(=O)(=O)Nc1cccc2c1O[C@@H](CN(C)Cc1ccc(C(F)(F)F)cc1)[C@@H](C)CN([C@@H](C)CO)C2=O`, 110% (inactive); in that of `COC(=O)COc1ccc(S(=O)(=O)NCc2ccncc2)cc1`, 32.8% (inactive). Consider `Cc1noc(C)c1S(=O)(=O)Nc1cccc2c1O[C@H](CN(C)Cc1ccc(C(F)(F)F)cc1)[C@@H](C)CN([C@H](C)CO)C2=O`, for which the “activity change, negative = inhibition” value was 57.2% (inactive). Take `CC1(C)CC(NC(=O)C(=O)Nc2ccc(Cl)cc2)CC(C)(C)N1`: the “activity change, negative = inhibition” value is 60.4% (inactive).

For the compound `CCCOc1ccc(S(=O)(=O)NCc2cccnc2)cc1`, the “activity change, negative = inhibition” value was -9.22% (inactive). In the case of `Oc1ccc(CNc2ccccc2F)c2cccnc12` it was 21.1% (inactive).

(Values after PubChem BioAssay AID687021 (Broad Institute, 2013).)
